Active and inactive are the calls of the source.

The nature of assay [1]: anti-His antibody binders, primary screen, artefact control for SMM control protein annotation, biochemical, small-molecule microarray, 635 nm fluorescence (AID 1128).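 Further: score merges feature fluorescence with signal-to-noise for each printed compound spot.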 The following applies: anti-His Alexa647 antibody binding, higher = more signal.
For assay [2], the system named is Human papillomavirus type 1a E7 protein (residues 1-88). Put plainly: HPV1a E7 small-molecule binders, primary screen, biochemical, small-molecule microarray, residues 1-88, 635 nm (AID 1129). The following applies: small-molecule microarray binding, fluorescence 635 nm; higher = more signal.
Assay [3] deals with Focal adhesion kinase 1 (Homo sapiens) (UniProt Q05397). Put plainly: small-molecule microarray binders of FAK, primary screen, biochemical, 635/667 nm fluorescence, BSA, DTT (AID 1130).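 Further: composite of spot emission at 667 nm and signal to noise over triplicate slides.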 To be noted: PTK2 binding, 635 nm fluorescence, higher = more signal.
Focal adhesion kinase 1 (Homo sapiens), sequence (Q05397 whole entry, looked up): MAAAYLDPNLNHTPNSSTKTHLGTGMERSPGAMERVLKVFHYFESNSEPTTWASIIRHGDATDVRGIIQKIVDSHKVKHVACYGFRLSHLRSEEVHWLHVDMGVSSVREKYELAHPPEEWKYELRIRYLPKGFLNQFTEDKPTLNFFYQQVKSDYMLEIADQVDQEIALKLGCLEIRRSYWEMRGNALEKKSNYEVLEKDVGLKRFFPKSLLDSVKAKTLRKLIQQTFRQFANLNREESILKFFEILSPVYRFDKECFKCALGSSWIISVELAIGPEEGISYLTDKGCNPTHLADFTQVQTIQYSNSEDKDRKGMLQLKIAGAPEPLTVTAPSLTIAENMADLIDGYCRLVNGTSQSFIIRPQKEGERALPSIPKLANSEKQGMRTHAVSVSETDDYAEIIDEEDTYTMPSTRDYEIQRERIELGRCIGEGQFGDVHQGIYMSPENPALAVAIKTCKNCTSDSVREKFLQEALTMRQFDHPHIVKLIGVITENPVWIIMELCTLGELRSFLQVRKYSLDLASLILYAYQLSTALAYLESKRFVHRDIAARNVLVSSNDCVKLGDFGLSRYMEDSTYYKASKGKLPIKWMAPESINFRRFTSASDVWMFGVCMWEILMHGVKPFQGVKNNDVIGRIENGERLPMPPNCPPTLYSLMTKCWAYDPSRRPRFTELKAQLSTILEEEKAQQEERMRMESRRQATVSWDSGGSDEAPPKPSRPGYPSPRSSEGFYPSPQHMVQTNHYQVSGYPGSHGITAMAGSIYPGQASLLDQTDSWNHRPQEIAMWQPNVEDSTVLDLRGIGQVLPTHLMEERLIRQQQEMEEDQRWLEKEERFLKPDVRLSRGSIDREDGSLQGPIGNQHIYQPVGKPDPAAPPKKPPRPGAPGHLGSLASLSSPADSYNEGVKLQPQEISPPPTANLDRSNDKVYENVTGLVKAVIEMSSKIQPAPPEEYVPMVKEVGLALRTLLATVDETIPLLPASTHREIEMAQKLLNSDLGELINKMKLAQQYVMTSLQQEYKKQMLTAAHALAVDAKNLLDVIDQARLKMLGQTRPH
Assay [4] concerns Fibrinogen (Alexa647-labelled). Briefly: fibrinogen binders on compound microarrays, profiling panel, artefact control for SMM control-protein annotation, biochemical, small-molecule microarray, 635/667 nm fluorescence (AID 1131).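 Further: z-score merges 667 nm fluorescence with per-spot signal-to-noise over triplicate slides.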 The following applies: fibrinogen-A647 binding fluorescence, higher = more signal.
In assay [5] the target is Follistatin (Homo sapiens) (UniProt P19883). Briefly: follistatin binders on small-molecule microarrays, primary screen, biochemical, small-molecule microarray, 635/667 nm fluorescence (AID 1132). To be noted: FST binding, 635 nm fluorescence, higher = more signal.
Follistatin (Homo sapiens), sequence (P19883 whole entry, looked up): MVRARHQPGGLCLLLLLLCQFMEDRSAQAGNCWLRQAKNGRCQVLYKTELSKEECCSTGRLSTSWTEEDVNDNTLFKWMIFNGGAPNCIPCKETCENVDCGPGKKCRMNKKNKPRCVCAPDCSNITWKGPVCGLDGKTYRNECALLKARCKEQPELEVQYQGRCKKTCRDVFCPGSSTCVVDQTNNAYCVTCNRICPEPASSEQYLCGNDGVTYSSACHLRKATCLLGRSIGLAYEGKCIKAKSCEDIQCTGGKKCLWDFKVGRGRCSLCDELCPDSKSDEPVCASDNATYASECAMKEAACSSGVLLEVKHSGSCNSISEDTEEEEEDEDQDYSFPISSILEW
Assay [6] has as its target Fibroblast growth factor 2 (Homo sapiens) (UniProt P09038). Briefly: FGF2 binders on small-molecule microarrays, primary screen, biochemical, small-molecule microarray, 635/667 nm fluorescence (AID 1133). The following applies: small-molecule microarray binding, FGF2, fluorescence 635/667; higher = more signal.
A short description of assay [7]: mitochondrial membrane potential change in A549 cells, profiling panel, cell-based, JC-1 fluorescence, basal, 24 h, 100 nL (AID 1138).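 Further: A549 lung adenocarcinoma cells under basal conditions with no added stimulus; test concentration not given here.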 To be noted: higher = more signal.
For assay [8], the system named is Lefty1. Put plainly: Lefty1 binders on small-molecule microarrays, primary screen, biochemical, small-molecule microarray, 635/667 nm fluorescence (AID 1139). To be noted: small-molecule microarray binding, fluorescence 635/667; higher = more signal.
Assay [9] has as its system wheat germ agglutinin (Triticum aestivum), Alexa647-labelled. Put plainly: wheat germ agglutinin binders on compound microarrays, profiling panel, artefact control for SMM control-protein annotation, biochemical, small-molecule microarray, 635/667 nm fluorescence (AID 1140).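 Further: score merges 667 nm feature emission with signal to noise over triplicate slides.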 To be noted: WGA-A647 binding, 635 nm fluorescence, higher = more signal.
Assay [10] concerns the target Luciferin 4-monooxygenase (Photinus pyralis) (UniProt P08659). Put plainly: firefly luciferase enzyme inhibitors, primary screen, biochemical, luminescence, purified enzyme, 2006 set (AID 1141).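 Further: cell-free assay with purified firefly luciferase at 100 ng per well in PBS; test concentration not given here.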 To be noted: SteadyGlo luminescence, 30 min, higher = more signal, called active from +8 up or from −8 down.

Luciferin 4-monooxygenase (Photinus pyralis), sequence (P08659 whole entry, looked up): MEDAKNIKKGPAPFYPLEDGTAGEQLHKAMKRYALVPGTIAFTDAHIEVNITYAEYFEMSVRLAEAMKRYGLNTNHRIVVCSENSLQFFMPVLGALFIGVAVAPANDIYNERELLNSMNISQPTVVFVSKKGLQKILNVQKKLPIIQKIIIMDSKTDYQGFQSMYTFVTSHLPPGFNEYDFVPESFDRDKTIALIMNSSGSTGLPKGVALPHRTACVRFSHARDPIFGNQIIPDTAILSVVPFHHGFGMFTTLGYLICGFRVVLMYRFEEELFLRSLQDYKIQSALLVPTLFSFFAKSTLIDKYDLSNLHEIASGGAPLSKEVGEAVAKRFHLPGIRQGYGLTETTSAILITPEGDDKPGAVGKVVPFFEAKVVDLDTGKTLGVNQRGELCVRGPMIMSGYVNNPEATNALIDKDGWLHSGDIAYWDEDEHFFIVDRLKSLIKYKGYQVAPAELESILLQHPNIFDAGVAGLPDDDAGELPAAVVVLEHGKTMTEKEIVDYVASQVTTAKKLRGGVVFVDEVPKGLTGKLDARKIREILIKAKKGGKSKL
Fibroblast growth factor 2 (Homo sapiens), sequence (P09038 whole entry, looked up): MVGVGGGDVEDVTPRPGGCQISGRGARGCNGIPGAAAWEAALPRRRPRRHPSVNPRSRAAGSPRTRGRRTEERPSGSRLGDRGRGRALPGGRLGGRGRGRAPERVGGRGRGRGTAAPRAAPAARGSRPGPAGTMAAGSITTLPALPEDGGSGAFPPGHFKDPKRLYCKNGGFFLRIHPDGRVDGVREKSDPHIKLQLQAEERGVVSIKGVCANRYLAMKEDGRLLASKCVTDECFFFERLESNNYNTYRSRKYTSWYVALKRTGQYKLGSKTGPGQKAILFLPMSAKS

In the case of `NCCCCCCNC(=O)[C@@H]1C[C@@H]2C(=O)N3CCC[C@H]3C(=O)N2[C@@H]1c1cccc(OCCO)c1`, the composite z-score in [1] amounted to 2.14; in assay [2] it was 0.894; in assay [3], 0.0676; in [4], 0.882; in [5] it was 0.832; in assay [6], 1.16. Moreover, the composite z-score came out at 1.24 in assay [8] and 0.938 in assay [9]. In addition, the z-score in [7] was -0.383; in assay [10], -0.268 (inactive).
Take `COCCOC(=O)N1C(=O)[C@@]2(c3cc(C#CCCO)ccc31)[C@H](C(N)=O)[C@H]1C(=O)O[C@H](c3ccccc3)[C@H](c3ccccc3)N1[C@@H]2c1ccccc1OCCO`: the composite z-score in assay [1] amounted to 3.07; in [2], 1.21; in assay [3] it was 0.425; in assay [4], 0.897; in assay [5], 1.19; in assay [6], 0.516. For the same molecule, the composite z-score in assay [8] amounted to 0.673; in assay [9], 0.713. For the same molecule, the results for the z-score in assay [7] and in assay [10] were -0.256 and -0.683 (inactive), respectively.
For the molecule `COC(=O)[C@H](Cc1ccc(O)cc1)N[C@@H](/C=C/C1CC1)[C@H](O)Cc1ccccc1`, the composite z-score in assay [1] was 0.257; in assay [2], -0.506; in [3], -0.408; in assay [4], -0.785; in assay [5], 0.156; in assay [6], 0.0843. Further, the values for the composite z-score in assay [8] and in assay [9] were 0.389 and -0.185, respectively. The z-score in assay [7] is 0.091; in assay [10], 0.209 (inactive).
Take `CC(=O)OCC1C2CC[C@H]3C(OCc4ccc(F)cc4C(F)(F)F)OC[C@]4(C)[C@H]3C2=C(CN4C(=O)OC(C)(C)C)[C@H](C)C1COC(C)=O` (stereo not given in full): the composite z-score was 1.14 in assay [1]; -0.267 in assay [2]; 0.0527 in assay [3]; 0.783 in assay [4]; -0.603 in assay [5]; -1.66 in assay [6]. The values for the composite z-score in assay [8] and in assay [9] were -0.372 and 0.517, respectively. Also, the z-score in assay [7] is 1.71; in assay [10] it was 1.62 (inactive).
For the molecule `COc1ccc([Si](C)(C)[C@@H]2[C@@H](CC(=O)N3CCC[C@H]3CO)O[C@]3(C(=O)N(Cc4cccc(N5CCCCC5=O)c4)c4ccccc43)[C@H]2C)cc1`, the composite z-score was found to be 2.54 in [1]; 1.03 in assay [2]; 0.0576 in [3]; 0.641 in [4]; 0.767 in [5]; 0.473 in assay [6]. In addition, the composite z-score in assay [8] came to 1.23; in [9], 0.307. Further, the z-score in assay [7] is 0.218; in assay [10] it was -1.86 (inactive).
Take `COc1ccc([Si](C)(C)[C@@H]2[C@@H](CC(=O)N3Cc4ccccc4C[C@H]3CO)O[C@]3(C(=O)N(Cc4ccc(N5CCOC5=O)cc4)c4ccccc43)[C@H]2C)cc1`: the composite z-score in assay [1] stood at 1.74; in assay [2] it was 0.986; in assay [3], 0.239; in [4], 0.55; in assay [5], 1.32; in [6], 1.49. Further, the composite z-score in assay [8] amounted to 1.53; in assay [9], 0.914. The z-score in assay [7] was 0.138; in assay [10] it was -0.912 (inactive).
In the case of `COC(=O)[C@@]1(Cc2ccc(F)cc2)[C@H]2c3cc(C(=O)N4CCCC4)n(CCc4ccccn4)c3C[C@H]2CN1C(=O)c1ccccc1`, the composite z-score in [1] was 0.272; in assay [2], 0.786; in assay [3], 0.754; in assay [4] it was 0.97; in assay [5], -0.227; in assay [6] it was -0.418. Moreover, the values for the composite z-score in assay [8] and in [9] were -1.03 and 1.01, respectively. The values for the z-score in assay [7] and in [10] were 0.622 and 0.458 (inactive), respectively.
As to `CC(C)C(CO)N1C(=O)[C@@H]2C3C(=O)OCCC/C=C\[C@H]3OC23C=CCN(Cc2ccccc2)C(=O)[C@@H]13` (stereo not given in full), the composite z-score is -1.18 in assay [1]; -0.359 in assay [2]; -0.0926 in [3]; -2.51 in assay [4]; -0.908 in [5]; -0.591 in assay [6]. Also, the composite z-score was -0.524 in [8] and -1.2 in assay [9]. Moreover, the z-score in assay [7] was 1.21; in assay [10], -0.59 (inactive).
As for `CC(C)C(=C=CC[C@H](O)c1ccccc1OCCO)C[C@H](O)c1cc(Cl)cc(Cl)c1O`, the composite z-score in [1] was -0.287; in assay [2], 1.15; in assay [3], 0.0701; in assay [4] it was 0.866; in [5], 1.09; in [6], 0.285. The composite z-score amounted to 1.27 in assay [8] and 1.16 in assay [9]. Also, the z-score is 0.686 in assay [7] and -1.38 (inactive) in assay [10].
As to `CC(=O)NCCCC[C@@H]1NC(=O)[C@H]2C[C@@H](C(=O)NCCCCCCNC(=O)CS)[C@@H](c3cccc(OCCO)c3)N2C1=O`, the composite z-score is 3.57 in assay [1]; 0.937 in assay [2]; 0.612 in assay [3]; -0.256 in assay [4]; 1.36 in assay [5]; 1.63 in assay [6]. Further, the values for the composite z-score in assay [8] and in assay [9] were 0.0938 and 0.184, respectively. In addition, the results for the z-score in [7] and in [10] were -0.0905 and -0.399 (inactive), respectively.

For the origin of these results see PubChem BioAssay.
